# Measurements published in PubChem BioAssay AID588354 (The Scripps Research Institute Molecular Screening Center, 2011).
# About 430 (0.12%) of roughly 360,000 compounds were called active. For the sample, actives were picked, then their nearest neighbours and some compounds at random. Unmarked numbers belong to inactive results.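 Rule for the calls: active = inhibition above the campaign mean plus 3 SD, with each screening campaign given its own cutoff (cut at about 60% in these data); inactive = the rest.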
# Molecular target: Nuclear receptor coactivator 1 (Homo sapiens) (UniProt Q15788)
# Experiment: SRC1 coactivator transcriptional activity inhibitors, primary screen, cell-based, luminescence (AID 588354);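 note: 0% = DMSO treated cells and 100% = gossypol at 36 µM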
# Conditions: HEK293 GAL4-SRC1 luciferase reporter, at 3.6 µM, active compounds read high
# Chain of Nuclear receptor coactivator 1 (Homo sapiens) (Q15788 whole entry, looked up): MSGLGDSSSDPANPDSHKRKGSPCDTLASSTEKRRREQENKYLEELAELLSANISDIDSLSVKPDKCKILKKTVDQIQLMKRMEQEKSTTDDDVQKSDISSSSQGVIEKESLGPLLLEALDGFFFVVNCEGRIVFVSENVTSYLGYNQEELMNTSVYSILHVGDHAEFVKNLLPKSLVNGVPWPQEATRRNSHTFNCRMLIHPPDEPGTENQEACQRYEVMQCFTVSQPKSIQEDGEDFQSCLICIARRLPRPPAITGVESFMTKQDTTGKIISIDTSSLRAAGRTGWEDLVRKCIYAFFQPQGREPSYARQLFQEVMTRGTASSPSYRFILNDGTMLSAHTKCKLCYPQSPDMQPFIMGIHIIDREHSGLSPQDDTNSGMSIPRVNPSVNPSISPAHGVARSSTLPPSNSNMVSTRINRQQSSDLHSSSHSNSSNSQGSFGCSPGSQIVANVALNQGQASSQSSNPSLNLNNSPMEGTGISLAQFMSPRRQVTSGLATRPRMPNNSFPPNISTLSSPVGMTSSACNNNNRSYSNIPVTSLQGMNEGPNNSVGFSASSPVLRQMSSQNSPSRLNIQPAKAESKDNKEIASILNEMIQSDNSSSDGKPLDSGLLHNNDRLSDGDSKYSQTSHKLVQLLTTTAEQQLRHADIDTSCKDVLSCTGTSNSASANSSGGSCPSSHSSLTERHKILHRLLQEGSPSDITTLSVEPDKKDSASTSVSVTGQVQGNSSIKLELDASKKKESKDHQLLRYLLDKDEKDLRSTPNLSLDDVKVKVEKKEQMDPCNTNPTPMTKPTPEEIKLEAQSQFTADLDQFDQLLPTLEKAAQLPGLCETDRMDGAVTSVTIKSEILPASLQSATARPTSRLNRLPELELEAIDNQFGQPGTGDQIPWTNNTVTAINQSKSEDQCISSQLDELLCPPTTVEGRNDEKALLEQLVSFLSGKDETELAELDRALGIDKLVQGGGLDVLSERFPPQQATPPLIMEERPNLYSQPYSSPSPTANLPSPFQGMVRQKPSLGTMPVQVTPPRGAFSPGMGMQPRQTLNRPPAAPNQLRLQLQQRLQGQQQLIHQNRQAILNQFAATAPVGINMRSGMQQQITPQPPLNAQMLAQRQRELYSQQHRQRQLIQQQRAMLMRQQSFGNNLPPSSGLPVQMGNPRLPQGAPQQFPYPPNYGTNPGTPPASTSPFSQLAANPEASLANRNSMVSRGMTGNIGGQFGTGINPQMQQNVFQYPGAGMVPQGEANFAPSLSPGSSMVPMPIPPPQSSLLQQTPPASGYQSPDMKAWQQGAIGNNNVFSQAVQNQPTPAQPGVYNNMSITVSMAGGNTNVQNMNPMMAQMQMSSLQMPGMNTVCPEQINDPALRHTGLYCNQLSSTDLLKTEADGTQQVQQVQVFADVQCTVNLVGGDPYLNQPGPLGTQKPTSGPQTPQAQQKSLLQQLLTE
row,Structure (SMILES),inhibition
1,O=C(NC(Nc1nc2ccc([N+](=O)[O-])cc2s1)(C(F)(F)F)C(F)(F)F)c1ccccc1,68.3% (active)
2,CCn1c(SCC(=O)N2CCCC2=O)nc2ccccc21,16.1%
3,C[C@@H]1C[C@@H]2O[C@H]2/C=C\C=C\C(=O)Cc2c(Cl)c(O)cc(O)c2C(=O)O1,53.8%
4,CCc1ccc(CN(C)C(=O)C2CCC(=O)N(Cc3cccc(OC)c3)C2)nc1 (centres undefined),5.84%
5,Cc1ccsc1C(=O)OCC(=O)c1cc(C)n(CC2CCCO2)c1C (centres undefined),82.3% (active)
6,COc1ccc(-c2nnc(SCC(=O)Nc3cccnc3Cl)n2C)cc1,16.4%
7,CCN(Cc1ccccc1)C(=O)CSc1nc(C)cc2c1C(=O)OC2,-20%
8,CC(OC(=O)c1ccc(-n2cnnn2)cc1)C(=O)NCc1ccccc1 (centres undefined),-1.03%
9,COCCn1nnnc1CN1CCC(NC(=O)Nc2cccc(OC)c2)CC1,0.56%
10,CCOc1ccc(S(=O)(=O)N2CCC(C(=O)NCC(=O)Nc3cccc(Cl)c3C)CC2)cc1,-15%
11,COc1cc(CN2CCNC(=O)C2CC(=O)NCCc2ncccc2C)cc(OC)c1 (centres undefined),14.8%
12,CN(C)S(=O)(=O)c1ccc(Oc2ccc(S(=O)(=O)N(C)C)cc2)cc1,21.5%
13,CC(C)CCNC(=O)C(C)N(C(=O)Cn1nnc(-c2ccc(F)cc2)n1)C1CCCC1 (centres undefined),5.49%
14,Cc1ccsc1C(=O)OCC(=O)NCCc1ccccc1,-29.4%
15,Nc1cc2c(cc1Br)-c1ccc(F)cc1C2=O,-13.1%
16,Cc1cc(C)c2c(c1)c(C)cc1nnc(SCC(=O)NCc3ccco3)n12,-10.2%
17,C[C@H]1CN([C@@H](C)CO)C(=O)c2cc(-c3cccc(F)c3)cnc2O[C@@H]1CN(C)S(C)(=O)=O,4.48%
18,CCOC(=O)CC1COCCN1C(=O)c1cc(COc2ccc(F)c(F)c2)on1 (centres undefined),-5.67%
19,COC(=O)c1ccc(NC(=O)CSc2nncc3ccc(OC)c(OC)c23)cc1,-23.3%
20,Cc1cc(=O)oc2c3c(cc(OCC(=O)NCC(O)c4ccccc4)c12)OC(C)(C)CC3 (centres undefined),-22.4%
21,c1cnc(NC2C3CC4CC(C3)CC2C4)nc1 (centres undefined),-13.6%
22,CC(=O)c1ccc(N2CCN(C(=O)CCNC(=O)Cn3ccc4ccccc4c3=O)CC2)cc1,3.75%
23,COc1cc(OC)cc(-c2cc3ccc(F)cc3cn2)c1,-60%
24,O=C(c1ccc(F)c(S(=O)(=O)N2CCOCC2)c1)N(CCc1ccccc1)Cc1ccccc1,-1.71%
